Among the data in PubChem BioAssay (NCI) are growth values, retold here.

“And” between values parts separate entries of the source, which are not always exact repeats. Equal values may be shown once. About 83,000 compounds went through this panel and 20% of them were active in at least one assay; those are over-represented in the sample as a whole.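 Testing used 96-well plates and a 48-hour single-concentration exposure. Example: -40 means 40% of the starting cells died.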 Unmarked numbers belong to inactive results. The source made the active and inactive calls. How the source made its calls: active means growth percent below 10; inactive means the rest.

The test system of this assay is HL-60(TB) leukemia. Description: NCI-60 one-dose screen, 48 h (100 = growth as untreated, 0 = no growth, -100 = all killed). To be noted: 10 µM unless noted.
For the compound `CCc1ccccc1-c1nc(CN[C@@H]2C[C@@H]3C[C@H]([C@H]2C)C3(C)C)c(C)o1`, the growth was -35.9% (active). For the compound `C=C1CCC2C3(C)COC(c4ccc(F)cc4)OC3CCC2(C)C1C/C=C1/C(=O)OCC1O` (stereo not given), the growth was 0.0909% (active). Take `COc1ccc2nc(NC(=O)c3ccc(N(C)C)cc3)sc2c1`: the growth is 51.5%. In the case of `Cc1ccc(Nc2nnc(-c3c[nH]c4ccccc34)o2)c(C)c1`, the growth is 1.4% (active). For the compound `CC(=O)C1=C(C)NC(SCC(=O)Nc2ccc(S(=O)(=O)Nc3cc(C)on3)cc2)=NC1c1ccccc1` (stereo not given), the growth was 100%.

With `COc1ccc2[nH]c(=O)c(CSc3nccc(-c4ccc(OC)c(OC)c4)n3)cc2c1`, the growth is 16.9%. On to `CN(C)c1nc(NCCNS(=O)(=O)c2ccc(C(=O)/C=C/c3ccc(F)cc3)cc2)nc(N2CCOCC2)n1`, for which the growth was -20.3% (active). For `CCOc1ccc2ncc(C#Cc3cncc(C(=O)Nc4ccc(CN5CCN(C)CC5)c(C(F)(F)F)c4)c3)n2n1`, the growth is 1.2% (active). For the compound `Nc1nc(-c2ccccc2)c(N=Nc2ccc([N+](=O)[O-])cc2Cl)s1`, the growth is 98.1%. For `COc1csc(/C=N/NC(=O)c2[nH]c3ccc(Br)cc3c2-c2ccccc2)c1` the value was -42.8% (active); for `Cn1cc(-c2cc(N)n3nc(-c4c[nH]c5ccc(F)cc45)cc3n2)c2cccnc21`, -54% (active). The figure for `Cn1cc(-c2cc3nc(-c4c[nH]c5ccccc45)cc(N)n3n2)c2cc(Cl)ccc21` is -24.8% (active); for `O=C1Nc2cc(Cl)ccc2/C1=C/c1cccc(OCc2ccccn2)c1` it is -9.79% (active); for `N=C1N=C(SCc2nc3ccccc3[nH]2)NC(=O)/C1=C/c1ccc(Cl)cc1` it is 102%. As for `Cc1ccc(C(=O)NN2C(=O)/C(=C/C=C/c3ccc([N+](=O)[O-])o3)SC2=S)cc1`, the growth is 2.23% (active). On to `CCOC(=O)c1ccc(Nc2nc(NN)nc(-c3ccc(OC)cc3)c2C#N)cc1`, for which the growth was 103%.

`COc1cc(C2CC(c3ccc(C(F)(F)F)cc3)=Nc3c(N)nc(N)nc3N2)ccc1Oc1nc(Nc2ccc(F)cc2)nc(N(C)C)n1` (stereo not given): the growth was 13.7%.

`CN(C)c1ccnc(NCCCSC(c2ccccc2)(c2ccccc2)c2ccccc2)c1`: the growth was -59% (active).

As to `O=C(COc1ccc(NC(=O)Nc2ccccc2)cc1)N=Nc1c(O)[nH]c2ccc([N+](=O)[O-])cc12`, the growth is 23.4%. Consider `COc1cc(/C=C/C(=O)c2ccc(C)cc2)ccc1Oc1nc(Nc2ccc(F)cc2)nc(N(C)C)n1`, for which the growth was 41.7%.

In the case of `COc1ccc(C(SCCNCc2cc(N(C)C)ccn2)(c2ccccc2)c2ccccc2)cc1`, the growth is -43.7% (active). Regarding `CCOC(=O)/C=C/c1cccc2c1C(=O)NC(C)(c1cc3cc(Cl)ccc3oc1=O)N2` (stereo not given), the growth is 2.37% (active). For the compound `CCOc1ccc(Nc2nc3ccccc3nc2Nc2ccc(OCC)cc2)cc1`, the growth was 31.4%.

On to `N/C(=N\c1nc2ccccc2s1)NC(=O)Nc1ccc(Cl)cc1Cl`, for which the growth was -66% (active).

Regarding `O=C(CSc1nnc(-c2c[nH]c3ccccc23)n1-c1ccccc1)Nc1ccc(C(=O)/C=C/c2ccccc2Cl)cc1`, the growth was 78%. With `O=c1[nH]c2ccccc2cc1CSc1ccc(Nc2nccc(-c3ccc(C(F)(F)F)cc3)n2)cc1`, the growth is 69.5%. For `COc1ccc(NC(=O)Cn2c3c(sc2=O)[C@H]2[C@@H](O)[C@@H](O)[C@H](O)[C@@H]2CS3)cc1` the value was 98.1%; for `Cc1cccc(/C=C/c2ccc(NC(=S)NCCCCN(C)C)cc2)c1`, -37.7% (active).

Regarding `Cc1ccc2nc(SCc3ccccc3F)n(-c3ccccc3)c(=O)c2c1`, the growth is 104%. Regarding `O=C1Nc2ccc(F)cc2/C1=C/c1cccc(OCc2ccccn2)c1`, the growth is 7.92% (active). As to `O=C(NN1C(=O)/C(=C/C=C/c2ccc([N+](=O)[O-])o2)SC1=S)c1ccccc1O`, the growth is -0.846% (active). The figure for `O=c1oc2ccc(-c3ccc(F)cc3F)cc2c(=O)n1-c1ccc(F)c(Cl)c1` is -40.3% (active); for `COc1cccc2nc(Nc3cccc(NC(=O)c4ccc(CN5CCCN(C)CC5)c(C(F)(F)F)c4)c3)ccc12` it is -54.3% (active). As for `COc1ccc(CCC2NCCc3c(Br)c4c(c(OC)c32)OCO4)cc1` (stereo not given), the growth is -11.6% (active). As for `Cc1noc2c(Cc3ccc([N+](=O)[O-])cc3)nn(CC(=O)N/N=C/c3ccc(Cl)cc3)c(=O)c12`, the growth was 87.5%. For `O=C1C=CC(=CC=C2N(Cc3ccc4ccccc4c3)c3ccccc3N2Cc2ccc3ccccc3c2)C=C1`, the growth was -26.5% (active) and -21.5% (active). As for `Fc1cccc(CNc2nc(SCCN3CCOCC3)nc3c2cnn3CC(Cl)c2ccc(Br)cc2)c1` (stereo not given), the growth was -23.6% (active).

With `NC(=O)c1ccc(-c2ccc3ncnc(N4CCc5cc(F)c(Cl)cc54)c3c2)cn1`, the growth was 64.9%. As for `Cc1nc(Nc2ccccn2)sc1C(=O)CC(SCC(=O)Nc1ccc(Cl)cc1)c1ccccc1F` (stereo not given), the growth was 14%. As to `Nc1cc2ccccc2c(=O)n1NC(=O)c1ccc(I)cc1`, the growth was 77%.
